In the library only some 3.8% were active in any assay of this set; here they are far more common.
Bfl-1 A1 inh = inhibitors of the anti-apoptotic protein A1, read as caspase activation. caspase activation, % (concentration not given with the values). MEF A1-2A-BIM cells, Caspase-Glo 3/7 luminescence, 3 h; percent of clofoctol response, vehicle zero. actives 0.066% (n = 330,000). AID 2462;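 active means over half of replicate activation scores above 10%, or exactly half above 10 with the replicate mean above 10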
Mdm2-MdmX inh = disrupts the human Mdm2-MdmX interaction; inhibition, % at 8 µM; O15151+Q00987; SaOS-2 split-luciferase Mdm2/MdmX complementation, luminescence; actives 3% (n = 330,000); AID 485346;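 active means inhibition of at least 50% at 8 µM in the primary screen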
Target sequence (O15151 whole entry, looked up): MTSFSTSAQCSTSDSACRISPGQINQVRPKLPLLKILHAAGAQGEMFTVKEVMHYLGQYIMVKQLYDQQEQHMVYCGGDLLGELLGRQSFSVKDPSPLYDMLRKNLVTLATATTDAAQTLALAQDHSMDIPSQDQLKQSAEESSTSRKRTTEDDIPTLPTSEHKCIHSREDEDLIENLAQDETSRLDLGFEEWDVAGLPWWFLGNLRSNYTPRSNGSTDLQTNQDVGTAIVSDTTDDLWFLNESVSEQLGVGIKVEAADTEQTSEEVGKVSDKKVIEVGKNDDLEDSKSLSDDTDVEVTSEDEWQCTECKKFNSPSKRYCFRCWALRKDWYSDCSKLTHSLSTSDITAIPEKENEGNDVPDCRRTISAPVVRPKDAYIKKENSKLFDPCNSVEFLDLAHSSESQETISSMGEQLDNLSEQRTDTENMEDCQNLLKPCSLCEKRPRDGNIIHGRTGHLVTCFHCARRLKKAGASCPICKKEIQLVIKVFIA
Target sequence (Q00987 whole entry, looked up): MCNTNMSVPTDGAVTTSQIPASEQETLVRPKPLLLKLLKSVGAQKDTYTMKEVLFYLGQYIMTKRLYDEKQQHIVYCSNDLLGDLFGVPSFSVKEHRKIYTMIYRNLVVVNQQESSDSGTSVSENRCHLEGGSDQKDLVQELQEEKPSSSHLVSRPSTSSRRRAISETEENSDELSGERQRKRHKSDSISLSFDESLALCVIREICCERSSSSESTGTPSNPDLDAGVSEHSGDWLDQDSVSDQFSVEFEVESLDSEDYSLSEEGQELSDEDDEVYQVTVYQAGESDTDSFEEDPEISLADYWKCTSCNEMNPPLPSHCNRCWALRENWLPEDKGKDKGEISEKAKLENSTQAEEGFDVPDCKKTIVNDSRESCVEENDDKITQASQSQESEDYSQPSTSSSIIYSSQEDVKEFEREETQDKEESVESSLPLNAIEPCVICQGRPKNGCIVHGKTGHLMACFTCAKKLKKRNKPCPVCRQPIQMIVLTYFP
Beta apoptosis = blocks beta cell apoptosis | protection from apoptosis, % (test concentration not listed) | AID 435005 | INS-1E cytokine-induced death, ATP luminescence, 48 h; percent of positive-control rescue, neutral wells zero | actives 0.8% (n = 300,000);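 active means Every replicate reaches about 75%, or at least half do and their mean reaches it too, limit read from the data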;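 further: higher means more ATP so stronger rescue from cytokine killing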
697 NFkB inh = inhibitors of the PMA/ionomycin-induced NF-kB reporter in 697 B cells; 697 B-cell NF-kB luciferase reporter, 16 h; inhibition, % at 4 µM; actives 0.33% (n = 330,000); AID 435022; in the data active means inhibition above about 35%
NTR1 ag = agonists of human neurotensin receptor NTR1; NTR1-U2OS beta-arrestin-GFP spot imaging, agonist mode; activation, % at 20 µM; actives 0.17% (n = 330,000); P30989; AID 493036;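 active means activation at or above 40% of the spot to cytoplasm intensity ratio, with at least 20 cells analyzed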
Jurkat NFkB inh = lowers PMA/ionomycin-induced NF-kB signal in Jurkat cells; PMA/ionomycin-induced NF-kB luciferase reporter, luminescence; AID 435003; actives 0.53% (n = 330,000); inhibition, % at 4 µM; in the data active means inhibition above about 50%
Mdm2 MdmX conf = confirmation of human Mdm2/MdmX interaction inhibitors. actives 55% (n = 10,000). Mdm2-MdmX binding, luminescent assay. shares compounds with Mdm2-MdmX inh. inhibition, % at 8 µM. AID 489028; in the data active means inhibition above about 40%
FLuc counter = counter-screen for Mdm2/MdmX inhibitors: full-length luciferase; shares compounds with Mdm2-MdmX inh; SaOS-2 full-length luciferase counterscreen, luminescence; inhibition, % at 8 µM; actives 77% (n = 6,200); AID 504607;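 active means mean inhibition at 8 µM reaching about 37%, which flags the compound as non-specific, limit read from the data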;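 further: p53-null SaOS-2 cells with luciferase driven by a doxycycline-inducible promoter; compound on cells about two nights before reading with doxycycline added after day one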
Numbers stand for hits; i = inactive; nt = no result shown.

SMILES | Bfl-1 A1 inh | Mdm2-MdmX inh | Beta apoptosis | 697 NFkB inh | NTR1 ag | Jurkat NFkB inh | Mdm2 MdmX conf | others
CCOc1ccc(-c2c(C(=O)N/N=C/C3CC=CCC3)nnn2-c2nonc2N)cc1 (centres undefined) | i | i | i | i | i | i | nt
Cc1ccc(Cn2c(SCC(C)C)nc3c2c(=O)[nH]c(=O)n3C)cc1 | i | 60.0 | i | i | i | i | i
Cc1ccc(/C(=N\O)c2oc3c(C)c4oc(=O)cc(C)c4cc3c2C)cc1 | i | 73.9 | i | i | i | i | i
Cc1cccn2c(=O)c3cc(C(=O)NC4CCCCC4)c(=N)n(Cc4ccccc4)c3nc12 | i | 93 | i | i | i | i | i
CN1CCN(c2ccccc2NC(=O)COc2ccc(Cl)cc2)CC1 | i | i | i | i | i | i | nt
Cc1ccc(Oc2ccccc2NC(=O)CN2C(=O)NC3(CCCC3)C2=O)cc1 | i | i | i | i | i | i | nt
Cc1ccc(S(=O)(=O)c2nc(-c3ccccc3Cl)oc2N(C)C)cc1 | i | 55.8 | i | i | i | i | 71.9 | FLuc counter=72.5
COc1cc(C2C(C(C)=O)=C(O)C(=O)N2Cc2ccccc2)ccc1O (centres undefined) | i | i | i | i | i | i | nt
S=C(NCc1ccc2[nH]c3c(c2c1)CCCC3)Nc1ccccc1 | nt | 70.5 | i | i | i | i | i
O=C(NC(NC(=S)Nc1ccc(Cl)cc1Cl)C(Cl)(Cl)Cl)c1cccc([N+](=O)[O-])c1 (centres undefined) | i | 98 | 97 | i | i | i | 94 | FLuc counter=i
Cc1ccccc1S(=O)(=O)Cc1ccc(C(=O)N2CC(C)CC(C)C2)o1 (centres undefined) | i | i | i | i | i | i | nt
Cc1cc(-c2ccc(S(=O)(=O)N3CCN(c4cccc(C)c4C)CC3)s2)on1 | i | i | i | i | i | i | nt
CCc1nc(CNC(=O)C2CCC(=O)N(Cc3ccccc3F)C2)no1 (centres undefined) | nt | i | nt | i | i | i | nt
CCOC(=O)Cn1ccc(NC(=O)c2ccc3c(c2)OCO3)n1 | i | i | nt | i | i | i | nt
CC(C)=CCC/C(C)=C/CNC(=O)C[C@H]1C[C@H](C(=O)N(C(C)C)C(C)C)[C@@]2(C)c3[nH]c4ccc(Cl)cc4c3CCN2C1=O | nt | 51.4 | nt | i | i | nt | i
Nc1cc(N)c(OCC(F)(F)F)cc1OCC(F)(F)F | i | 78 | i | i | i | i | i
COc1cccc(/C=C/C(=O)OCC(=O)NC2CC2)c1 | i | i | i | i | i | i | nt
COc1ccc(/C=C2/SC(=S)N(CCCC(=O)N3CCN(C)CC3)C2=O)cc1 | i | 55 | i | i | i | i | i | FLuc counter=i
Cc1sc2ncnc(Sc3nnnn3-c3ccccc3)c2c1C | i | 88 | i | i | i | i | 48 | FLuc counter=i
Nc1nc(N)nc(-c2ccc(Cl)c(Cl)c2)n1 | i | 50 | i | i | i | i | i
N#Cc1c(SCC(=O)Nc2nccs2)nc2c(c1-c1ccco1)CCCC2 | i | 51.5 | i | i | i | i | i
Cc1c(CCC(=O)NCC(=O)NCC(=O)O)c(=O)oc2cc3oc4c(c3cc12)CCCC4 | i | i | i | i | i | i | nt
CCS(=O)(=O)Nc1ccc(C2=NN(C(=O)c3ccco3)C(c3ccco3)C2)cc1 (centres undefined) | i | 53 | i | i | i | i | 74 | FLuc counter=56
Cc1ccc(-c2cc(-c3ccccc3)c(C#N)c(Br)n2)cc1 | i | 72 | i | i | i | i | i
CCOC(=O)c1cnc2c(ccc3ccccc32)c1NCCCN(C)C | i | i | i | i | i | i | nt
SMILES | Bfl-1 A1 inh | Mdm2-MdmX inh | Beta apoptosis | 697 NFkB inh | NTR1 ag | Jurkat NFkB inh | Mdm2 MdmX conf | others
CC(C)(C)OC(=O)C[C@H]1C/C=C\C[C@@H](CC(=O)N(CCO)Cc2ccccc2)C(=O)N2CCC[C@H]2COC1=O | i | i | i | i | i | i | nt
O=C(NCc1nc2ccccc2[nH]1)C1=C[C@H](C2CCCCC2)C[C@H](OCc2ccc(CO)cc2)O1 | i | 68 | i | i | i | i | 44 | FLuc counter=67
CC(C)(CN1CCNCC1)NS(=O)(=O)c1ccc(Cl)cc1 | i | 61 | i | i | i | i | i
COc1ccccc1N(Cc1ccccc1)S(=O)(=O)c1cccc(C(=O)Nc2ccc(C)cn2)c1 | i | 55 | i | i | i | i | i
CN(Cc1ccon1)C(=O)C1CCN(C2CCN(CCCc3ccccc3)CC2)CC1 | i | i | i | i | i | i | nt
O=C(N/N=C/c1cccs1)c1cncc(Br)c1 | i | i | i | i | i | i | nt
O=C(Cc1sc(-c2ccccc2Cl)nc1-c1ccccc1)Nc1ccccc1 | i | 72 | i | i | i | i | i
CN(C)c1cccc(C(=O)Nc2cccc(S(=O)(=O)NC3=NCCC3)c2)c1 | i | i | nt | i | i | i | nt
Cc1ccc(C(=O)N2CCC(C)CC2)cc1S(=O)(=O)N1CCCCC1 | i | i | nt | i | i | i | nt
Cc1ccc(-c2nn(CC(=O)NCc3cc(-c4nn(C)c(=O)c5ccccc45)ccc3C)c(=O)c3ccccc23)cc1 | i | 97 | i | i | i | i | i
COc1ccc(-c2c(NCCc3ccccc3)c(=O)c2=O)cc1 | i | i | i | i | i | i | nt
CCOC(=O)C1CCN(C(=O)c2c(C)oc3c2C(=O)c2ccccc2C3=O)CC1 | i | 57.9 | 102.0 | i | i | i | 45.2 | FLuc counter=67.0
Cc1ccc(C(=O)/C=C/Nc2ccccn2)cc1 | i | 54.9 | i | i | i | i | i
O=C(NNC(=O)c1ccccc1OCc1ccccc1)c1ccccc1F | i | i | i | i | i | i | nt
O=C(Nc1nc2ccccc2s1)c1cc(-c2ccco2)nc2ccccc12 | i | 66.2 | i | i | i | i | 45.2 | FLuc counter=55.4
CCOc1ccc2[nH]c(=O)c(CN(CCN3CCCC3)C(=S)Nc3ccccc3OCC)cc2c1 | i | 100.3 | i | i | i | i | i
CCCCN1C(=O)C(=O)c2cc(Cl)ccc21 | i | 54 | i | i | i | i | i

Assay outcomes: PubChem, several laboratories
